A selection: hits, their analogues and other compounds. The true share with any hit is near 7.3%.
p53 reactivator: restores transcriptional activity of mutant p53; 320,000 tested, 0.063% active; Potency, µM (series often up to 92.2 µM), usual class: activators; H1299 p53-A138V BP100-luciferase reporter, luminescence, 24 h; also: nearly all actives have a fitted effect of over 45% in size
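p53-null H1299 cells stably carrying temperature-sensitive p53-A138V and a BP100-luciferase reporter were pinned with compounds (4-point, 1:5 series) and held 24 hrs at 37 deg C. Luminescence was read 10 min after detection reagent.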
FLuc modulator: counter-screen for miR-21 project: firefly luciferase inhibitors or activators; P08659; purified FLuc, Km substrates, luminescence inhibition; Potency, µM (highest dose often 57.5 µM), hits mostly inhibitors; 360,000 tested, 6.9% active; also: nearly all actives have a fitted effect of over 55% in size
Target sequence (P08659 whole entry, looked up): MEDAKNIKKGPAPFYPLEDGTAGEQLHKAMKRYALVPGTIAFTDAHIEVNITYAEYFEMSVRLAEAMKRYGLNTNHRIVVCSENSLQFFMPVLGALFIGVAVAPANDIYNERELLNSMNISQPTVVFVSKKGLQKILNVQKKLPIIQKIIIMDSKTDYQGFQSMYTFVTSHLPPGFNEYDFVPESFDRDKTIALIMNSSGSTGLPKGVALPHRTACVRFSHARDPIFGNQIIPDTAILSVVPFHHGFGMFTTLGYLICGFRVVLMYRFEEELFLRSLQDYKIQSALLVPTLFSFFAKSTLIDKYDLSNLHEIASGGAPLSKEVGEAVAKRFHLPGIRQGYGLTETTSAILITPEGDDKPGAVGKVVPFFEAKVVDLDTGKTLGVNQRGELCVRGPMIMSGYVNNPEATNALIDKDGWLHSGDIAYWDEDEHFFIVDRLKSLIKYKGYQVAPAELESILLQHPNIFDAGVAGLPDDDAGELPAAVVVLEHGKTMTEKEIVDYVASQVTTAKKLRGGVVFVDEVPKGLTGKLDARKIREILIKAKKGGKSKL
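Biochemical qHTS of compounds, final roughly 60 µM downward over six points, against 10 nM purified firefly luciferase using Km concentrations of substrates (10 uM D-luciferin, 10 uM ATP) in Tris acetate pH 7.5 buffer; luminescence output.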
ELG1 genotox: induces genotoxicity in HEK293T cells with luciferase-tagged ELG1. HEK293T ELG1-luciferase reporter, luminescence, 16 h. Potency, µM (highest dose often 46 µM), usual class: activators. 330,000 tested, 1.3% active. AID 504466; also: nearly all actives have a fitted effect of over 60% in size
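Quantitative HTS format in 1536-well plates. HEK293T ELG1-luciferase reporter cells receive test compound and are incubated 16 hr at 37 °C, 5% CO2; ONE-Glo added, 30 min room temperature, then luminescence read.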
SMN2 splice enh: SMN2 splice variant enhancement | HEK293 SMN2-luciferase splicing reporter, luminescence, 30-36 h | Potency, µM (titrated, usually from 46.1 µM), actives largely listed as activators | 210,000 tested, 2.8% active; also: nearly all actives have a fitted effect of over 55% in size
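HEK293 cells carry an SMN2 […]–luciferase reporter in which exon 7 inclusion puts luciferase in frame. Cells were plated 10-12 h before compound addition, then incubated 30-36 h at 37C. ONE-Glo luminescence was read; sodium butyrate at 4.5 mM final served as control.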
Rab9 prom act: activates the Rab9 promoter. Huh7 Rab9 promoter-luciferase reporter, luminescence, 24 h. Potency, µM (highest dose often 9.22 µM), hits mostly activators. 320,000 tested, 2.8% active; also: nearly all actives have a fitted effect of over 60% in size
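Cells were plated at 1500 per well in reduced-serum medium with 10% FBS and left 2 h. Compound in DMSO was then added for 24 h at 37 °C. Reporter signal was read by luminescence after 10 min with luciferase detection reagent.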
NPC1 promoter act: activates the NPC1 promoter; Potency, µM (top dose mostly 9.22 µM), actives largely listed as activators; Huh7 NPC1 promoter luciferase reporter, 24 h; 320,000 tested, 2.4% active; also: nearly all actives have a fitted effect of over 60% in size
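Cells: Huh7 expressing luciferase under the NPC1 promoter, 1500/well. Seeded 2 h, compound added, incubated 24 h at 37 °C. Luciferase reagent, 10 min ambient, then luminescence.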
A number is an active result; n = inactive; u = inconclusive; x = not tested or not shown; [ ] = remark or other dose. Calls follow the shape of the dose curve; as a rule, active = well fitted curve in the direction sought with a large enough effect; inconclusive = small, poorly fitted or top-dose-only effect, or another doubt; inactive = no such curve, though single readings can be large; an effect the other way counts as inactive or inconclusive.

SMILES	p53 reactivator	FLuc modulator	ELG1 genotox	SMN2 splice enh	Rab9 prom act	NPC1 promoter act
COc1ccc(N(CC(=O)NCc2ccc(F)cc2)C(=O)c2snc(C(N)=O)c2N)cc1OC	n	n	n	x	n	n
Cc1ccc(NC(=O)c2c(NC(=O)C(F)(F)F)sc3c2CCCCC3)cc1	x	11µM	x	n	x	x
COc1cc(NC(=S)N2CCN(C(c3ccccc3)c3ccccc3)CC2)cc(OC)c1	n	n	n	12.6µM	n	n
O=c1cc(-c2ccc3c(c2)OCO3)oc2ccccc12	u	u	9.2µM	13µM	3.5µM	3.2µM
Cc1ccc(N(C)S(=O)(=O)c2cccc(C(=O)Nc3nc4ccccc4[nH]3)c2)cc1	n	n	n	n	n	n
Cc1cc(-c2nnco2)c(C)n1-c1ccccc1	u	12µM	11µM	u	u	u
COc1ccc(C(=O)Nc2ccccc2C(=O)NCc2cccnc2)cc1OC	x	n	n	x	n	n
O=C(Cn1c(=O)n(-c2ccc(Cl)cc2)c(=O)c2oc3ccccc3c21)Nc1ccccc1	x	n	x	x	x	x
COc1ccc(/C=C2\NC(=S)N(CC3CCCO3)C2=O)c(OC)c1 (stereo unspecified)	n	15µM	n	n	u	n
COc1ccc(C(=O)Nc2ccc(C(=O)Nc3cccnc3)cc2)cc1	x	n	u	x	n	n
CCCNC(=O)C1CC(=O)N(c2ccc(OCc3ccc(Cl)cc3)cc2)C1 (stereo unspecified)	n	2.13µM	1.83µM	x	3.98µM	1.41µM
CC(=O)c1cccc(NC(=O)Nc2ccc3c(c2)OCO3)c1	n	4.78µM	n	x	2.51µM	3.55µM
CCOc1ccc(N/C=C/C(=O)c2ccc(OC)cc2)cc1	n	1.2µM	n	x	u	u
COc1ccc(/C=N/Nc2ncnc3sc(C)c(C)c23)cc1	n	19µM	n	n	n	n
Cc1nc(NC(=S)Nc2ccccc2)sc1C	n	2.7µM	n	16µM	u	u
COc1ccc(C(=O)N=c2sc3c(C)ccc(OC)c3n2C)cc1OC	n	2.69µM	n	x	1.78µM	1.58µM
O=[N+]([O-])c1cccc(C(=Nc2ccccc2)NO)c1	n	n	n	n	n	n
N/C(=N\OC(=O)c1ccc(Cl)c([N+](=O)[O-])c1)c1ccccn1	u	u	n	x	n	n
Cc1nn(-c2ccc(C(=O)NCC(c3ccco3)N3CCCC3)cc2)c(C)c1Cl (stereo unspecified)	n	n	n	x	n	n
CSc1ccc(/C=C/C(=O)NC(=O)c2ccccc2O)cc1	n	0.6µM	9.2µM	25µM	2.5µM	u
CSc1ccc(/C=N/Nc2nc(C)cc(=O)[nH]2)cc1	n	u	n	n	n	n
O=C(Cc1nc2ccccc2[nH]1)c1cccc([N+](=O)[O-])c1	n	24µM	n	x	n	u
CC(=O)Oc1ccc(N2C(=O)CCC2=O)cc1	n	n	n	n	n	n
COC(=O)c1sc(-c2ccccc2)cc1NC(C)=O	n	u	n	n	n	n
COc1ccc(OCc2cc(C(=O)NC(C)Cc3cnccn3)no2)c(Cl)c1 (stereo unspecified)	u	19µM	u	x	u	u
SMILES	p53 reactivator	FLuc modulator	ELG1 genotox	SMN2 splice enh	Rab9 prom act	NPC1 promoter act
Cc1noc(C)c1S(=O)(=O)NCCc1csc2nc(-c3ccc(Cl)cc3)nn12	x	n	x	x	x	x
O=C(COC(=O)C12CC3CC(CC(O)(C3)C1)C2)Nc1cccc(Br)c1	n	13µM	n	x	n	n
CC(=O)N/C(N)=N/c1nc(=O)c2ccccc2s1	n	13µM	18µM	x	2.5µM	u
Cc1cccc(N2CCc3c2nc2ccc(Br)cc2c3N)c1	n	8.5µM	n	n	n	n
COC(=O)c1sccc1-n1cccc1C(=O)C(=O)Nc1ccc(F)cc1	n	n	n	n	n[1.84 µM]	n
C/C(=C\C(=O)Nc1nccs1)c1ccccc1	x	9.5µM	x	u	x	x
Cc1cccc(NS(=O)(=O)c2ccc3c(c2)OCC(C(=O)N2CCCC2)O3)c1C (stereo unspecified)	x	n	x	x	x	x
Cc1nc2cc(NC(=O)NCc3ccc4c(c3)OCO4)ccc2o1	n	n	n	n	n	n
O=C(Nc1nn[nH]n1)c1cccc(Oc2ccccc2)c1	n	n	n	n	n	n
Cc1cccc(/C=N/NC(=O)c2ccccc2OCc2cccc(Br)c2)n1	n	19µM	n	x	n	n
CCOC(=O)C1=C(C)N(C[C@@H]2CC[C@@H](Cc3ccc(-c4ccccc4)cc3)O2)C(=O)NC1C1CC1 (stereo partly specified)	n	x	n	x	x	x
NNc1nc2cc3c(cc2s1)OCCO3	u	6.75µM	u	x	1.58µM	1.58µM
COc1ccc2c(CNCCc3ccccc3OC)c(C(=O)O)n(Cc3ccc(F)cc3Cl)c2c1	x	n	x	x	x	x
COc1ccc(/C=C(\C#N)C(=O)N=CN(C)C)cc1	n	13µM	n	n	n	n
CCc1ccccc1NC(=O)c1sc(-n2nc(C)c(Cc3ccccc3)c2C)nc1C	x	n	x	x	x	x
Cc1ccc(-c2csc(NC(=O)N3CCOCC3)n2)cc1	n	27µM	u	n	n	n
CN(Cc1nccs1)C(=O)c1cc(COc2cccc3cnccc23)on1	n	n	n	x	n	n
COc1cc(/C=N/NC(=O)c2cc(-c3ccco3)nc3ccccc23)cc(OC)c1O	n	12µM	n	x	n	n
COc1ccc(C(=O)OCc2csc(C)n2)c(O)c1	n	15µM	u	n	u	u
Cc1ccccc1CNC(=O)c1cc2cc(S(=O)(=O)N3CCCCC3)ccc2n1C	x	n	x	x	x	x
COc1ccc(OC(=O)c2ccc3nsnc3c2)cc1	n	7.6µM	n	n	n	n
COc1ccc(/C=C/C(=O)Nc2sc(C)c(C)c2C(=O)O)cc1	x	1.3µM	x	n	x	x
COc1ccc(-c2nc3c(c4c2C[C@H](c2ccccc2)OC4)CN(S(=O)(=O)c2ccc4c(c2)OCCN4C)CC3)c(C)c1	x	x	x	n[9.22 µM]	x	x
CCC(=O)N1c2ccccc2CC1C(=O)NCc1ccc(N(C)C)cc1 (stereo unspecified)	x	n	x	x	x	x
COc1ccc(C(=O)NCC2OCCc3ccccc32)cc1OC (stereo unspecified)	n	n	n	n	n	n
SMILES	p53 reactivator	FLuc modulator	ELG1 genotox	SMN2 splice enh	Rab9 prom act	NPC1 promoter act
Cc1ccc(-c2nc(C#N)c(NCc3ccco3)o2)cc1	u	4.78µM	5.8µM	u	u	u
CC(C)C(=O)Nc1ccc(-c2csc(-c3ccccc3)n2)cc1	n	u	n	u	u	2.24µM
CCOc1ccc(N/C=C/C(=O)c2ccc(OC)cc2)c([N+](=O)[O-])c1	n	0.85µM	u	n	1.1µM	0.4µM
C=CCNC(=S)NS(=O)(=O)c1cccs1	n	n	n	n	n	n
CN1Cc2sc(NC(=S)NC(=O)c3ccccc3)c(C#N)c2CC1(C)C	n	13µM	u	x	n	n
Cc1nc(-c2ccc3c(c2)CCC(=O)N3)cs1	n	17µM	u	x	u	u

Screening data (PubChem)
